{"source": "PubChem BioAssay", "note": "Some of the results follow. Results filed as inconclusive are left out. A number with no mark means an inactive call. The source made the active and inactive calls.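 The calls were made as follows, unless noted: active = thallium flux slope beyond 3 SD from same-plate DMSO control mean in most replicates, usually higher, sometimes lower; inconclusive = repeat tests gave conflicting results; inactive = no significant difference from controls in most replicates.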"}
{"molecular_target": "Solute carrier family 12 member 5 (Homo sapiens) (UniProt Q9H2X9)", "sequence (Q9H2X9 whole entry, looked up)": "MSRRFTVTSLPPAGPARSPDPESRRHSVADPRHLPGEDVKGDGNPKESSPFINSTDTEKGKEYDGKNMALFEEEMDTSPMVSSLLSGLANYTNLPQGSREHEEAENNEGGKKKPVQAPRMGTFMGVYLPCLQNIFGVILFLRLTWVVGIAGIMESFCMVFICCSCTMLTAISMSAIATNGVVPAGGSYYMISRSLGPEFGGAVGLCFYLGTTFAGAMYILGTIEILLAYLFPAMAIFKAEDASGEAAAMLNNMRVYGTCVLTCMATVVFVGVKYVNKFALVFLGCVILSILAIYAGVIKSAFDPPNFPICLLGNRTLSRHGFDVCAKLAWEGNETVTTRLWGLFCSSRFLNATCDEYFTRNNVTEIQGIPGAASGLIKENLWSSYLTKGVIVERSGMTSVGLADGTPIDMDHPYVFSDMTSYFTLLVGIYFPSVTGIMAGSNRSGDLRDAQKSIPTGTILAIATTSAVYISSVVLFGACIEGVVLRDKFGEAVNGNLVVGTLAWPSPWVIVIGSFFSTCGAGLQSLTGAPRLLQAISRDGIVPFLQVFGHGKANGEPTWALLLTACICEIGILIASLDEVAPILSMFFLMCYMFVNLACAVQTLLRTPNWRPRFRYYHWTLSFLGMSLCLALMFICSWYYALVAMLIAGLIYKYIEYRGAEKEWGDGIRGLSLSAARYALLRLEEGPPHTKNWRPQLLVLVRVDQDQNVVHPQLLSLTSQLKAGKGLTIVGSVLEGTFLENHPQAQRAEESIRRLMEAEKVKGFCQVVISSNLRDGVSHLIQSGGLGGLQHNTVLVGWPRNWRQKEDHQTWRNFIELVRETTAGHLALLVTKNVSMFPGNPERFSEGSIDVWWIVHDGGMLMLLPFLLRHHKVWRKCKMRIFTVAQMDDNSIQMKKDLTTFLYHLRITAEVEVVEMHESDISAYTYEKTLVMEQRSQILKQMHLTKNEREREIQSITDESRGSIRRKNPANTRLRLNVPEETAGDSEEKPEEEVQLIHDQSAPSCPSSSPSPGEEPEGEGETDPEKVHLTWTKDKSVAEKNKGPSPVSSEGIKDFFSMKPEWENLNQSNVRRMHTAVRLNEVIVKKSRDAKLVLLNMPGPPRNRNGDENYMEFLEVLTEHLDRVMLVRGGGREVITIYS", "test": "KCC2 modulators without ouabain present, confirmation, cell-based, HEK293 KCC2, thallium flux, FluoZin2, secondary assay 2 (AID 1715;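 active = thallium flux slope more than 3 SD above or below the plate's solvent-only control mean, mostly below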;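 also: raw slope with 0.1% DMSO as baseline and bumetanide as block control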)", "settings": "HEK293-KCC2, thallium flux FluoZin2 fluorescence; at 10 µM; actives lie on both sides; F/F0 rise rate, 10–20 s post-thallium"}
{"smiles": "CC(=O)NNC(=O)c1csc(Cc2c(Cl)sc3ccc(Cl)cc23)n1", "normalized thallium flux": 0.0308}
{"smiles": "Cc1ccc(N=Cc2c(O)n(-c3nccs3)c(=O)c3ccccc23)c(C)c1", "normalized thallium flux": "0.0195 (active)"}
{"smiles": "O=c1c2ccccc2[nH]c(=S)n1CCN1CCC(=C(c2ccc(F)cc2)c2ccc(F)cc2)CC1", "normalized thallium flux": 0.0294}
{"smiles": "COc1ccccc1N1CCN(C(=O)CSc2ncnc3c2cnn3-c2ccc(C)c(C)c2)CC1", "normalized thallium flux": 0.029}
{"smiles": "O=C(Cn1c(-c2ccc(Cl)cc2)noc1=O)N1CCN(c2ccccc2F)CC1", "normalized thallium flux": "0.0245 (active)"}
{"smiles": "O=C(Oc1c(-c2ccco2)oc2ccccc2c1=O)c1cccnc1", "normalized thallium flux": 0.0399}
{"smiles": "COc1cccc2sc(Nc3nc(C)c(C(C)=O)s3)nc12", "normalized thallium flux": 0.0359}
{"smiles": "CC1CCCCN1S(=O)(=O)c1ccc(C(=O)Nc2nnc(-c3cccs3)o2)cc1", "note": "(stereo not drawn)", "normalized thallium flux": 0.033}
{"smiles": "COc1cc(OC)cc(C(=O)NCCSCc2ccco2)c1", "normalized thallium flux": 0.0289}
{"smiles": "CSc1ncnc2sc(C)c(C)c12", "normalized thallium flux": 0.0306}
{"smiles": "COCCn1c(C)cc(C(=O)CSc2ncnc3sc4c(c23)CCC4)c1C", "normalized thallium flux": 0.0342}
{"smiles": "O=C(C1CCN(c2nnc(-n3cccc3)s2)CC1)N1CCc2ccccc2C1", "normalized thallium flux": "0.0245 (active)"}
{"smiles": "COc1ccccc1-n1cnc2cc(NS(=O)(=O)c3ccccc3)ccc21", "normalized thallium flux": "0.0252 (active)"}
{"smiles": "CCCCC(CC)CNC(=O)C(=O)C1C(=O)Nc2ccccc21", "note": "(stereo not drawn)", "normalized thallium flux": 0.0322}
{"smiles": "Cc1ccc(OCC(=O)N2CCN(C(=O)c3cccnc3)CC2)cc1", "normalized thallium flux": 0.0326}
{"smiles": "Oc1c(Cl)cc(Cl)c(Cl)c1Cc1c(O)c(Cl)cc(Cl)c1Cl", "normalized thallium flux": 0.0364}
{"smiles": "Cn1c(CCCOc2ccc(Cl)cc2Cl)n[nH]c1=S", "normalized thallium flux": "0.0217 (active)"}
{"smiles": "O=C(Cc1csc(Nc2nc(=S)[nH]c3ccccc23)n1)NCCCN1CCN(c2cccc(Cl)c2)CC1", "normalized thallium flux": 0.0374}
{"smiles": "Cc1cc(C(=O)NNC(=S)Nc2ccccc2C)cs1", "normalized thallium flux": 0.0323}
{"smiles": "Cc1ccccc1NC(=S)NNC(=O)c1cccc(Br)c1", "normalized thallium flux": 0.0325}
{"smiles": "O=C(CNCc1cccs1)Nc1cc(S(=O)(=O)N2CCCC2)ccc1Cl", "normalized thallium flux": "0.0229 (active)"}
{"smiles": "Cc1ccc(-n2ncc3c(Nc4cccc(C(=O)O)c4)ncnc32)cc1", "normalized thallium flux": 0.0319}
{"test_system": "not listed separately", "test": "thallium flux modulation in parental HEK cells, confirmation, counter-screen for KCC2 modulator project, cell-based, counterscreen 1 (AID 1716;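 active = thallium flux rate significantly above the same plate's solvent-only control wells, beyond their mean plus 3 SD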)", "settings": "HEK293 parental cells, thallium flux FluoZin2, ouabain; at 10 µM; baseline-ratio fluorescence slope, 10–20 s after thallium"}
{"smiles": "CC(=O)NNC(=O)c1csc(Cc2c(Cl)sc3ccc(Cl)cc23)n1", "thallium flux rate (normalised fluorescence)": "0.0146 (active)"}
{"smiles": "Cc1cc(C)c2cc(CN(Cc3cccs3)Cc3nnnn3CC3CCCO3)c(=O)[nH]c2c1", "note": "(stereo not drawn)", "thallium flux rate (normalised fluorescence)": "0.00572 (active)"}
{"smiles": "O=c1c2ccccc2[nH]c(=S)n1CCN1CCC(=C(c2ccc(F)cc2)c2ccc(F)cc2)CC1", "thallium flux rate (normalised fluorescence)": "0.00955 (active)"}
{"smiles": "O=C(Cn1c(-c2ccc(Cl)cc2)noc1=O)N1CCN(c2ccccc2F)CC1", "thallium flux rate (normalised fluorescence)": 0.00698}
{"smiles": "Cc1c(C(=O)NC(=S)NCc2cccnc2)oc2ccccc12", "thallium flux rate (normalised fluorescence)": "0.028 (active)"}
{"smiles": "CS(=O)(=O)N(CC(=O)N1CCN(c2ccc(F)cc2)CC1)C1CCCCC1", "thallium flux rate (normalised fluorescence)": 0.00762}
{"smiles": "Cc1ccc(C)c(NC(=S)NNC(=S)Nc2ccc(C(C)C)cc2)c1", "thallium flux rate (normalised fluorescence)": "0.0112 (active)"}
{"smiles": "COC(=O)c1sc(NC(=S)NC(=O)c2ccc(C)cc2)nc1C", "thallium flux rate (normalised fluorescence)": "0.0618 (active)"}
{"smiles": "O=C(Nc1ccc2oc(-c3ccccc3F)nc2c1)c1ccco1", "thallium flux rate (normalised fluorescence)": 0.00696}
{"smiles": "O=S(=O)(c1cccc(S(=O)(=O)N2CCC(n3nnc4ccccc43)CC2)c1)N1CCCCC1", "thallium flux rate (normalised fluorescence)": 0.00751}
{"smiles": "CSc1ncnc2sc(C)c(C)c12", "thallium flux rate (normalised fluorescence)": "0.0146 (active)"}
{"smiles": "O=C(Nc1ccn(Cc2ccccc2)n1)c1cccc(F)c1", "thallium flux rate (normalised fluorescence)": 0.00698}
{"smiles": "COc1cccc(NC(=S)NC(=O)c2c(Cl)c(C)nn2C)c1", "thallium flux rate (normalised fluorescence)": "0.0727 (active)"}
{"smiles": "O=C(C1CCN(c2nnc(-n3cccc3)s2)CC1)N1CCc2ccccc2C1", "thallium flux rate (normalised fluorescence)": 0.00773}
{"smiles": "O=C(CSc1ccc(-c2cccs2)nn1)Nc1ccccc1F", "thallium flux rate (normalised fluorescence)": 0.00368}
{"smiles": "COc1ccc(Cl)cc1C(=O)NNC(=S)NC(=O)/C=C/c1ccco1", "thallium flux rate (normalised fluorescence)": "0.0367 (active)"}
{"smiles": "COc1ccccc1-n1cnc2cc(NS(=O)(=O)c3ccccc3)ccc21", "thallium flux rate (normalised fluorescence)": 0.0068}
{"smiles": "O=C(c1cc(-c2ccc(O)cc2)on1)N1CCCc2ccccc21", "thallium flux rate (normalised fluorescence)": 0.00346}
{"smiles": "Fc1ccc(COc2cccc(-c3n[nH]c(=S)o3)c2)cc1", "thallium flux rate (normalised fluorescence)": "0.0348 (active)"}
{"smiles": "CCCCn1c(SCC(=O)NCC2CCCO2)nc2ccc(N3CCOCC3)cc2c1=O", "note": "(stereo not drawn)", "thallium flux rate (normalised fluorescence)": "0.0094 (active)"}
{"molecular_target": "Solute carrier family 12 member 5 (Homo sapiens) (UniProt Q9H2X9)", "test": "KCC2 inhibitors and activators, ouabain retest, confirmation, HEK-KCC2 cells (AID 1717);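 also: slope of initial-normalized fluorescence between seconds 10 and 20 after thallium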", "settings": "HEK293-KCC2, thallium flux FluoZin2 fluorescence, at 10 µM, bidirectional: low = inhibitor, high = activator"}
{"smiles": "Cc1ccc(N=Cc2c(O)n(-c3nccs3)c(=O)c3ccccc23)c(C)c1", "raw Tl+ flux slope (below DMSO = inhibition, above = activation)": "0.0222 (active)"}
{"smiles": "Cc1cc(C)c2cc(CN(Cc3cccs3)Cc3nnnn3CC3CCCO3)c(=O)[nH]c2c1", "note": "(stereo not drawn)", "raw Tl+ flux slope (below DMSO = inhibition, above = activation)": "0.0137 (active)"}
{"smiles": "COc1ccccc1N1CCN(C(=O)CSc2ncnc3c2cnn3-c2ccc(C)c(C)c2)CC1", "raw Tl+ flux slope (below DMSO = inhibition, above = activation)": 0.0176}
{"smiles": "O=C(Oc1c(-c2ccco2)oc2ccccc2c1=O)c1cccnc1", "raw Tl+ flux slope (below DMSO = inhibition, above = activation)": "0.0573 (active)"}
{"smiles": "COc1cccc2sc(Nc3nc(C)c(C(C)=O)s3)nc12", "raw Tl+ flux slope (below DMSO = inhibition, above = activation)": 0.0215}
{"smiles": "CCCCn1c(=S)[nH]c2ncccc2c1=O", "raw Tl+ flux slope (below DMSO = inhibition, above = activation)": "0.0884 (active)"}
{"smiles": "Cc1c(C(=O)NC(=S)NCc2cccnc2)oc2ccccc12", "raw Tl+ flux slope (below DMSO = inhibition, above = activation)": "0.0308 (active)"}
{"smiles": "CS(=O)(=O)N(CC(=O)N1CCN(c2ccc(F)cc2)CC1)C1CCCCC1", "raw Tl+ flux slope (below DMSO = inhibition, above = activation)": "0.0176 (active)"}
{"smiles": "Cc1ccc(C)c(NC(=S)NNC(=S)Nc2ccc(C(C)C)cc2)c1", "raw Tl+ flux slope (below DMSO = inhibition, above = activation)": "0.0152 (active)"}
{"smiles": "COC(=O)c1sc(NC(=S)NC(=O)c2ccc(C)cc2)nc1C", "raw Tl+ flux slope (below DMSO = inhibition, above = activation)": "0.0617 (active)"}
{"smiles": "CC1CCCCN1S(=O)(=O)c1ccc(C(=O)Nc2nnc(-c3cccs3)o2)cc1", "note": "(stereo not drawn)", "raw Tl+ flux slope (below DMSO = inhibition, above = activation)": "0.0294 (active)"}
{"smiles": "O=C(Nc1ccc2oc(-c3ccccc3F)nc2c1)c1ccco1", "raw Tl+ flux slope (below DMSO = inhibition, above = activation)": 0.0137}
{"smiles": "Cn1c(C(=O)NCCc2ccsc2)cc2c(=O)n(C)c3ccccc3c21", "raw Tl+ flux slope (below DMSO = inhibition, above = activation)": "0.0126 (active)"}
{"smiles": "COc1cc(OC)cc(C(=O)NCCSCc2ccco2)c1", "raw Tl+ flux slope (below DMSO = inhibition, above = activation)": 0.0187}
{"smiles": "O=S(=O)(c1cccc(S(=O)(=O)N2CCC(n3nnc4ccccc43)CC2)c1)N1CCCCC1", "raw Tl+ flux slope (below DMSO = inhibition, above = activation)": "0.0174 (active)"}
{"smiles": "O=C(Nc1ccn(Cc2ccccc2)n1)c1cccc(F)c1", "raw Tl+ flux slope (below DMSO = inhibition, above = activation)": "0.017 (active)"}
{"smiles": "COc1cccc(NC(=S)NC(=O)c2c(Cl)c(C)nn2C)c1", "raw Tl+ flux slope (below DMSO = inhibition, above = activation)": "0.066 (active)"}
{"smiles": "O=C(CSc1ccc(-c2cccs2)nn1)Nc1ccccc1F", "raw Tl+ flux slope (below DMSO = inhibition, above = activation)": "0.017 (active)"}
{"smiles": "CC1Cc2ccccc2N1C(=O)CSc1nc2ccccc2o1", "note": "(stereo not drawn)", "raw Tl+ flux slope (below DMSO = inhibition, above = activation)": "0.0143 (active)"}
{"smiles": "COc1ccc(Cl)cc1C(=O)NNC(=S)NC(=O)/C=C/c1ccco1", "raw Tl+ flux slope (below DMSO = inhibition, above = activation)": "0.0379 (active)"}
{"smiles": "CCCCC(CC)CNC(=O)C(=O)C1C(=O)Nc2ccccc21", "note": "(stereo not drawn)", "raw Tl+ flux slope (below DMSO = inhibition, above = activation)": "0.0309 (active)"}
{"smiles": "Cc1ccc(OCC(=O)N2CCN(C(=O)c3cccnc3)CC2)cc1", "raw Tl+ flux slope (below DMSO = inhibition, above = activation)": 0.0189}
{"smiles": "O=C(c1cc(-c2ccc(O)cc2)on1)N1CCCc2ccccc21", "raw Tl+ flux slope (below DMSO = inhibition, above = activation)": "0.0175 (active)"}
{"smiles": "Cn1c(CCCOc2ccc(Cl)cc2Cl)n[nH]c1=S", "raw Tl+ flux slope (below DMSO = inhibition, above = activation)": "0.0131 (active)"}
{"smiles": "Fc1ccc(COc2cccc(-c3n[nH]c(=S)o3)c2)cc1", "raw Tl+ flux slope (below DMSO = inhibition, above = activation)": "0.042 (active)"}
{"smiles": "O=C(Cc1csc(Nc2nc(=S)[nH]c3ccccc23)n1)NCCCN1CCN(c2cccc(Cl)c2)CC1", "raw Tl+ flux slope (below DMSO = inhibition, above = activation)": "0.0417 (active)"}
{"smiles": "CCCCn1c(SCC(=O)NCC2CCCO2)nc2ccc(N3CCOCC3)cc2c1=O", "note": "(stereo not drawn)", "raw Tl+ flux slope (below DMSO = inhibition, above = activation)": "0.0187 (active)"}
{"smiles": "Cc1cc(C(=O)NNC(=S)Nc2ccccc2C)cs1", "raw Tl+ flux slope (below DMSO = inhibition, above = activation)": 0.0239}
{"smiles": "Cc1ccccc1NC(=S)NNC(=O)c1cccc(Br)c1", "raw Tl+ flux slope (below DMSO = inhibition, above = activation)": "0.0311 (active)"}
{"smiles": "O=C(CNCc1cccs1)Nc1cc(S(=O)(=O)N2CCCC2)ccc1Cl", "raw Tl+ flux slope (below DMSO = inhibition, above = activation)": "0.0155 (active)"}
{"smiles": "Cc1ccc(-n2ncc3c(Nc4cccc(C(=O)O)c4)ncnc32)cc1", "raw Tl+ flux slope (below DMSO = inhibition, above = activation)": 0.0185}
